Screening data: PubChem BioAssay, National Center for Advancing Translational Sciences (NCATS)
VACV mCherry inh = inhibitors of vaccinia virus infection (mCherry reporter signal). Vaccinia virus mCherry reporter infection, fluorescence. Potency, µM (titrated, usually from 36.5 µM), for inactives: at the highest dose activity change, negative = inhibition, actives largely listed as inhibitors. hit rate 0.63% among 310,000. AID 720579; calls by dose curve; tested in A549 cells; further: on the % scale 0 is the no-effect control and ±100 the full control effect; nearly all actives have a fitted effect of over 35% in size
HCV inh = HCV inhibition. Huh7.5.1 HCVcc-Cre infection, luciferase reporter, 44 h. Potency, µM (top dose mostly 41.8 µM), for inactives: at the highest dose activity change, negative = inhibition, hits mostly inhibitors. hit rate 3.4% among 340,000. AID 651820; further: on the % scale 0 is the no-effect control and ±100 the full control effect
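1,000 cells/well; 4 h culture; + compound; + HCVcc-Cre (~0.5 moi); 44 h; luciferase substrate, RT 15 min; read 15 sec.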
Pf growth 48h = P. falciparum growth inhibition at 48 hours (one generation); P. falciparum luciferase growth in erythrocytes, 48 h; Potency, µM (doses to about 28.7 µM), inactives show top-dose activity change, negative = inhibition, most hits filed as inhibitors; hit rate 5.9% among 310,000; AID 504832; further: on the % scale 0 is the no-effect control and ±100 the full control effect
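Here the parasites carry a stable luciferase gene and grow inside erythrocytes in Albumax-based RPMI medium with compound for one erythrocytic cycle. Activity is scored as loss of luminescent signal.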
VACV Venus inh = inhibitors of vaccinia virus (Venus reporter); Potency, µM (highest dose often 36.5 µM), for inactives: top-dose activity change, negative = inhibition, most hits filed as inhibitors; hit rate 0.46% among 330,000; Vaccinia virus Venus reporter expression, fluorescence; calls by dose curve; tested in A549 cells; further: on the % scale 0 is the no-effect control and ±100 the full control effect; nearly all actives have a fitted effect of over 30% in size
Pf growth 96h = P. falciparum growth inhibition at 96 hour, primary screen for plastid delayed-death inhibitors | P. falciparum luciferase reporter growth, 96 h | Potency, µM (titrated, usually from 28.7 µM), inactives show top-dose activity change, negative = inhibition, actives largely listed as inhibitors | hit rate 6.9% among 320,000 | AID 504834; further: on the % scale 0 is the no-effect control and ±100 the full control effect
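Infected RBCs, 2% Hct / 0.05% parasitemia final; luciferase-reporter P. falciparum; cpd 96 h, 37 C, 5% CO2; luciferase detection reagent; luminescence.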
NS1 function inh = blocks influenza NS1 protein function. hit rate 0.4% among 270,000. Potency, µM (series often up to 46.1 µM), without a hit: at the highest dose activity, positive = more growth; calls by dose curve; further: actives are rising curves; nearly all actives have a fitted effect of over 50% in size
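OD600 was taken as the measure of yeast growth restored by compound in an NS1-expressing S. cerevisiae strain. Cells had been washed out of glucose medium and diluted 1:100 into galactose -URA medium, pH 6.0.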
Starred values were filed as active, the others as inactive; i = inactive; ? = inconclusive; . = not tested or not shown; [ ] = remark or other dose. An excerpt weighted towards active compounds, which were near 11% of everything screened. Unless noted, the call rests on the fitted dose curve; in most records, active means well fitted inhibition curve with a large enough effect; inconclusive means small, poorly fitted or top-dose-only effect, or another doubt; inactive means no such curve, though single readings can be large or run the other way. Potency means the concentration at half of the fitted maximal effect.

SMILES | VACV mCherry inh | HCV inh | Pf growth 48h | VACV Venus inh | Pf growth 96h | NS1 function inh
O=C(Nc1cc(S(=O)(=O)N2CCCCC2)ccc1Cl)c1ccccc1NS(=O)(=O)c1ccc(F)cc1 | ? | 10µM* | 0% | ? | ? | 2%
CCOC(=O)c1c(NC(NC(C)=O)C(Cl)(Cl)Cl)sc(C(C)=O)c1C (stereo not drawn) | . | ? | ? | ? | -22% | 12%
CCOc1ccc(NC(=O)N2CCC(C(=O)c3ccc(F)cc3)CC2)cc1 | . | ? | ? | . | 40% | -7%
CC1SCC(=O)N(CC(=O)NC2CCCCC2)C1=O (stereo not drawn) | -1% | 13% | -4% | -6% | 76% | .
Cc1nn2c(N3CCN(C)CC3)cc(C(C)(C)C)nc2c1-c1ccccc1 | i | ? | ? | -3% | 3.3µM* | -1%
COc1ccc(CSCC(=O)N/N=C/c2ccc(OCC(=O)NCc3ccco3)cc2)cc1 | . | ? | -21% | -28% | -3% | 4%
COc1ccc2c(c1OC)C(=O)OC2C1c2cc3c(cc2CCN1C)OCO3 (stereo not drawn) | -6% | 12% | 13% | ? | 12µM* | -6%
C=CCn1c(SCC(=O)c2ccc(OC)cc2)nnc1-c1ccc2c(c1)OCO2 | i | -1% | -9% | -1% | ? | -18%
O=c1oc2c3c(ccc2c2ccccc12)OCN(Cc1ccccc1Cl)C3 | -8% | . | . | -10% | . | .
CN(C)/C=N/C(=S)Nc1ccc(Cl)cc1Cl | -25% | 14µM* | 37% | -9% | 9% | -4%
CC(=O)c1c(C)oc2c1cc(NS(=O)(=O)c1ccc(C(C)(C)C)cc1)c1ccccc12 | -15% | . | . | -9% | . | .
CN(Cc1ccc(F)cc1)C(=O)c1cccc(S(=O)(=O)N2CCN(c3ccc(F)cc3)CC2)c1 | ? | 10µM* | -44% | -28% | ? | .
Cc1cccc(N2C(=S)NC3c4ccccc4OC2(C)C3C(=O)N(C)C)c1 (stereo not drawn) | -10% | 8% | 4% | -2% | 9.3µM* | .
COc1ccccc1NC(=O)c1ccc(-c2ccc(Br)cc2)o1 | ? | 8.9µM* | . | ? | 3% | -20%
COc1ccccc1NS(=O)(=O)c1cc(C(=O)N2CCCCCC2)ccc1C | -13% | ? | . | -13% | . | .
CCOc1cccc(/C=C/c2ccc3cccc(O)c3n2)c1O | -22% | 14µM* | -3%[0.00184 µM] | -20% | 8.3µM* | -6%
COc1ccccc1CNC(=O)C(NC(=O)c1ccccc1)C(C)C (stereo not drawn) | . | 10% | 13µM* | . | -5% | 3%
CCCOc1ccc(S(=O)(=O)NNC(=O)c2cc3ccccc3o2)cc1 | . | 8% | 8% | . | 35% | -20%
CCCOc1ccc(F)cc1-c1cc(C(=O)NCc2ccc(C(F)(F)F)cc2)[nH]n1 | -15% | . | . | 5% | . | .
O=C(Nc1cc(S(=O)(=O)N2CCCCC2)ccc1O)c1ccccc1NS(=O)(=O)c1ccc(F)cc1 | -7% | 18% | -20% | -3% | ? | 11%
O=C(Cc1ccc(F)cc1)Nc1ccc2[nH]ncc2c1 | -1% | -2% | 13% | -15% | 31% | 1%
CCOCCCNc1nc2cc(OC)c(OC)cc2c2nc(-c3ccccc3)nn12 | -21% | . | . | -8% | . | .
Cc1ccc(OCc2nnc(SCC(=O)c3ccccc3)n2Cc2ccco2)cc1 | . | ? | ? | ? | 20% | -7%
COc1ccc(NC(=O)COc2ccc3oc(=O)cc(C)c3c2)cc1 | i | -37% | ? | -22% | ? | 1%
CC1Cc2ccccc2N1CC(=O)Nc1ccc(S(=O)(=O)N(C)C)cc1 (stereo not drawn) | . | 15% | ? | . | ? | 6%
SMILES | VACV mCherry inh | HCV inh | Pf growth 48h | VACV Venus inh | Pf growth 96h | NS1 function inh
Cc1ccnc(NC(=O)c2cccc(S(=O)(=O)N3CCN(c4ccc(F)cc4)CC3)c2)c1 | -28% | 10µM* | ? | -23% | ? | .
COc1ccc(NC(=O)Cn2c(=O)n(-c3ccc(C)c(C)c3)c(=O)c3c(C)c(C)sc32)cc1 | -20% | . | . | -18% | . | .
Cc1ccc(-c2nn(-c3ccccc3)cc2C2SCC(=O)N2Cc2ccccc2)o1 (stereo not drawn) | -22% | ? | 10µM* | -7% | -21% | -50%
CCOc1ccc(CCN2C(=S)N([C@@H](Cc3ccc(O)cc3)CN3CCC[C@@H]3CN3C(=S)NC[C@@H]3CC(C)C)C[C@@H]2Cc2ccccc2)cc1 | -17% | . | . | -25% | . | .
COc1ccc([C@@H]2[C@@H]3C(=O)N(C(C)(C)C)C(=O)[C@@H]3[C@]3(CC(C)C)C(=O)N(c4cccc(Br)c4)C(=O)N23)cc1 | i | -9% | ? | -25% | 3.7µM* | 13%
CCC(=O)NC(c1ccc(OC)cc1)c1c(O)ccc2ccccc12 (stereo not drawn) | -14% | -13% | ? | -23% | -17% | 0%
O=C(NP(=O)(N1CCCC1)N1CCCC1)C1=C(N2CCOCC2)/C(=C/c2cccc([N+](=O)[O-])c2)CC1 | -12% | 3% | -4% | -2% | -4% | .
Cc1cccc(NC(=O)c2ccc([N+](=O)[O-])s2)n1 | . | 16% | ? | . | 8.3µM* | -27%
Cc1ccc(-n2c(SCC(=O)N3CCOCC3)nnc2-c2cccnc2)cc1C | -7% | 24% | 0% | -12% | ? | 0%
COC(=O)c1cc(=O)n(Cc2ccc(OC)c(OC)c2)c(=Nc2ccc(F)cc2)s1 | 2% | 11µM* | . | -4% | -23% | 3%
CCc1ccc(CNCCc2c[nH]c3ccccc23)cc1 | . | -3% | 3% | . | 7.4µM* | 8%
O=C(O)c1cccc(NS(=O)(=O)c2ccc3c(c2)C(=O)c2ccccc2C3=O)c1 | . | 25% | 24% | . | -18% | 4%
C/C(=N\Nc1nc2ccccc2[nH]1)c1ccc(C)o1 | -15% | 7% | ? | -5% | -12% | -16%
CCn1cc(C(=O)c2cccs2)c2ccccc21 | 0% | ? | . | -12% | ? | -11%
COc1cccc(NC(=O)CSc2nnc(Cc3cccn3C)n2-c2ccc(F)cc2)c1 | -16% | -30% | ? | -10% | 4.1µM* | 9%
CC1CC(C)CN(C(=O)CNC(=O)c2sc3ccccc3c2Cl)C1 (stereo not drawn) | . | 8.9µM* | ? | . | -83% | .
CCOC(=O)CN1C(=O)S/C(=C/c2ccc(C)o2)C1=O | i | 11% | 18% | -4% | 10% | -20%
CC1Cn2c(nnc2-c2cc3ccccc3cc2O)S1 (stereo not drawn) | -12% | ? | 1.7µM* | -17% | . | 0%
CCOC(=O)c1cnc2c(OC)cccc2c1N1CC(C)CC(C)C1 (stereo not drawn) | . | 13µM* | 0% | . | ? | -6%
CCOc1ccc(N2CC(C(=O)Nc3cccnc3)CC2=O)cc1 (stereo not drawn) | . | 3% | -21% | . | 12µM* | 7%
CCOC(=O)c1cccc(NC(=O)C2CCCN(c3nnc(N4CCCC4=O)s3)C2)c1 (stereo not drawn) | i | 10% | ? | -21% | ? | 1%
COCCSc1nc(N)c2c3c(sc2n1)CN(C)CC3 | -9% | 7% | 5.2µM* | -17% | 3.7µM* | -1%
O=C(Nc1ccccc1C(F)(F)F)c1cc(-c2cccc(O)c2)on1 | . | -1% | 11% | . | 10µM* | -2%
CCc1nc(OCC(=O)c2ccccc2)c(C#N)c2c1COC(C)(C)C2 | -4% | ? | . | -19% | 12µM* | 3%
